Test results reported in ChEMBL document CHEMBL1961873, “Compounds: GSK PKIS; Assays: Nanosyn kinase panel” (2012).

What was measured:
[1] = target: Dual specificity protein kinase CLK3 (Homo sapiens) (UniProt P49761); details: at 1 µM;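 also: each value is the mean inhibition of CLK3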
[2] = target: Dual specificity tyrosine-phosphorylation-regulated kinase 1A (Homo sapiens) (UniProt Q13627); details: at 0.1 µM
[3] = target: Dual specificity tyrosine-phosphorylation-regulated kinase 1A (Homo sapiens) (UniProt Q13627); details: at 1 µM
[4] = target: Dual specificity tyrosine-phosphorylation-regulated kinase 1B (Homo sapiens) (UniProt Q9Y463); details: at 0.1 µM
Chain of Dual specificity tyrosine-phosphorylation-regulated kinase 1B (Homo sapiens) (Q9Y463 whole entry, looked up): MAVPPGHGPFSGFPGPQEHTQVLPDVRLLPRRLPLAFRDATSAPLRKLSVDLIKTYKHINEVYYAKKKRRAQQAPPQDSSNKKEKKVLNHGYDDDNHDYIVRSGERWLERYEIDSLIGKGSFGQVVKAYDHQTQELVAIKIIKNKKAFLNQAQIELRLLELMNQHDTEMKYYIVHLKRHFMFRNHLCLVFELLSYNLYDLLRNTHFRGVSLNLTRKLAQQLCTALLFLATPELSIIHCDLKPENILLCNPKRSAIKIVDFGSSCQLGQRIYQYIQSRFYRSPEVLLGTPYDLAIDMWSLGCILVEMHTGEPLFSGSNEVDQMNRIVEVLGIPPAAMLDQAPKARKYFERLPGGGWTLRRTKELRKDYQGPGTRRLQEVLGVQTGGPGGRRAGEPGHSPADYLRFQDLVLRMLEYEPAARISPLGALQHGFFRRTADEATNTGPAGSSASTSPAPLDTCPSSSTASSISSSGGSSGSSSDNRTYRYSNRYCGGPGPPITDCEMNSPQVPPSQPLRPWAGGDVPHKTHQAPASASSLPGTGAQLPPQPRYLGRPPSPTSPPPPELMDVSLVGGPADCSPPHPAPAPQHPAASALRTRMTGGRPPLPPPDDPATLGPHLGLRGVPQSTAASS

[5] = target: Dual specificity tyrosine-phosphorylation-regulated kinase 1B (Homo sapiens) (UniProt Q9Y463); details: at 1 µM
[6] = target: T1, Dual specificity tyrosine-phosphorylation-regulated kinase 2 (Homo sapiens) (UniProt Q92630); details: at 0.1 µM
T1 sequence (whole entry): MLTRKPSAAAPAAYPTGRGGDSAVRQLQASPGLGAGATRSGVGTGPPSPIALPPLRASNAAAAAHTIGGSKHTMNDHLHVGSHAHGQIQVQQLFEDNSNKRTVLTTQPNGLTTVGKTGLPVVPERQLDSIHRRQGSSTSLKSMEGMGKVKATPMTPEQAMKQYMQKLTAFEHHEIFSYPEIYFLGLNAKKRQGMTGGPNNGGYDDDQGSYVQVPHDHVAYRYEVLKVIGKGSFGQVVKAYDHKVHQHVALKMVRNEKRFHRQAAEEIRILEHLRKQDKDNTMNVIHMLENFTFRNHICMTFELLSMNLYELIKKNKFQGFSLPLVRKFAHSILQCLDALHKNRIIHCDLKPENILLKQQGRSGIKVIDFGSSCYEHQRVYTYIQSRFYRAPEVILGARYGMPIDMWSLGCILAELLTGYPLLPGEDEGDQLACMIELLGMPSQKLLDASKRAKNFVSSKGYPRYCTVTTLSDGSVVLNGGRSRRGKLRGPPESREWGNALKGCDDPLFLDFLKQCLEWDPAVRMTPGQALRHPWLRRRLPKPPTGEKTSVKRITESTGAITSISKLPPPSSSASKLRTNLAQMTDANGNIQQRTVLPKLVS

[7] = target: T1, Dual specificity tyrosine-phosphorylation-regulated kinase 2 (Homo sapiens); details: at 1 µM
[8] = target: Glycogen synthase kinase-3 alpha (Homo sapiens) (UniProt P49840); details: at 0.1 µM
Chain of Glycogen synthase kinase-3 alpha (Homo sapiens) (P49840 2-483 limits assumed): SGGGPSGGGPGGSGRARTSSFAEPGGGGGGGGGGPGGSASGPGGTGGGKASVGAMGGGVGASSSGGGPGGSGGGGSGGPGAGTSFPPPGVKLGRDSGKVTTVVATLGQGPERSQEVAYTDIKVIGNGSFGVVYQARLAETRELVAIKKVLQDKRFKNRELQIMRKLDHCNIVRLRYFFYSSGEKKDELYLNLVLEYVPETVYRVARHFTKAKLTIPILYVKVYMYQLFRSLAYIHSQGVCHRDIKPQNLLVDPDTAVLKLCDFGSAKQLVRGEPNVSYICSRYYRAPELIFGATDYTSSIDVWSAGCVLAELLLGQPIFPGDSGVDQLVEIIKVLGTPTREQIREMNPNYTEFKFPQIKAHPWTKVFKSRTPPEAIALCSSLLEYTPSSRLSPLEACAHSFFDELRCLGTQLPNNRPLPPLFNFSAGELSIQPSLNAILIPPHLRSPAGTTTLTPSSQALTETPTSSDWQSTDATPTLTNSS

[9] = target: Glycogen synthase kinase-3 alpha (Homo sapiens) (UniProt P49840); details: at 1 µM
[10] = target: Glycogen synthase kinase-3 beta (Homo sapiens) (UniProt P49841); details: at 0.1 µM
Chain of Glycogen synthase kinase-3 beta (Homo sapiens) (P49841 whole entry, looked up): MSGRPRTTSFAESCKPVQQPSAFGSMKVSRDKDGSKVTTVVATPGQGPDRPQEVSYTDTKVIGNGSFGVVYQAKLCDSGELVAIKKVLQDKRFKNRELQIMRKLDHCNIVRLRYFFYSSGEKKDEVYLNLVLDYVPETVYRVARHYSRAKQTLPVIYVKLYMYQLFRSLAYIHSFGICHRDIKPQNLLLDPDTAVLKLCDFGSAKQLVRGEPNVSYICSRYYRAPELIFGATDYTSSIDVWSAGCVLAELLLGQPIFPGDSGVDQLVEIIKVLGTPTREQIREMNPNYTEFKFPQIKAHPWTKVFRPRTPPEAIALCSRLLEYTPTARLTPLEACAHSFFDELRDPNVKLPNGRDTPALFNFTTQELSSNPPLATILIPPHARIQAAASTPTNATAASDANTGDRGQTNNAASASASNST

[11] = target: Glycogen synthase kinase-3 beta (Homo sapiens) (UniProt P49841); details: at 1 µM
[12] = target: Homeodomain-interacting protein kinase 1 (Homo sapiens) (UniProt Q86Z02); details: at 0.1 µM
Chain of Homeodomain-interacting protein kinase 1 (Homo sapiens) (Q86Z02 whole entry, looked up): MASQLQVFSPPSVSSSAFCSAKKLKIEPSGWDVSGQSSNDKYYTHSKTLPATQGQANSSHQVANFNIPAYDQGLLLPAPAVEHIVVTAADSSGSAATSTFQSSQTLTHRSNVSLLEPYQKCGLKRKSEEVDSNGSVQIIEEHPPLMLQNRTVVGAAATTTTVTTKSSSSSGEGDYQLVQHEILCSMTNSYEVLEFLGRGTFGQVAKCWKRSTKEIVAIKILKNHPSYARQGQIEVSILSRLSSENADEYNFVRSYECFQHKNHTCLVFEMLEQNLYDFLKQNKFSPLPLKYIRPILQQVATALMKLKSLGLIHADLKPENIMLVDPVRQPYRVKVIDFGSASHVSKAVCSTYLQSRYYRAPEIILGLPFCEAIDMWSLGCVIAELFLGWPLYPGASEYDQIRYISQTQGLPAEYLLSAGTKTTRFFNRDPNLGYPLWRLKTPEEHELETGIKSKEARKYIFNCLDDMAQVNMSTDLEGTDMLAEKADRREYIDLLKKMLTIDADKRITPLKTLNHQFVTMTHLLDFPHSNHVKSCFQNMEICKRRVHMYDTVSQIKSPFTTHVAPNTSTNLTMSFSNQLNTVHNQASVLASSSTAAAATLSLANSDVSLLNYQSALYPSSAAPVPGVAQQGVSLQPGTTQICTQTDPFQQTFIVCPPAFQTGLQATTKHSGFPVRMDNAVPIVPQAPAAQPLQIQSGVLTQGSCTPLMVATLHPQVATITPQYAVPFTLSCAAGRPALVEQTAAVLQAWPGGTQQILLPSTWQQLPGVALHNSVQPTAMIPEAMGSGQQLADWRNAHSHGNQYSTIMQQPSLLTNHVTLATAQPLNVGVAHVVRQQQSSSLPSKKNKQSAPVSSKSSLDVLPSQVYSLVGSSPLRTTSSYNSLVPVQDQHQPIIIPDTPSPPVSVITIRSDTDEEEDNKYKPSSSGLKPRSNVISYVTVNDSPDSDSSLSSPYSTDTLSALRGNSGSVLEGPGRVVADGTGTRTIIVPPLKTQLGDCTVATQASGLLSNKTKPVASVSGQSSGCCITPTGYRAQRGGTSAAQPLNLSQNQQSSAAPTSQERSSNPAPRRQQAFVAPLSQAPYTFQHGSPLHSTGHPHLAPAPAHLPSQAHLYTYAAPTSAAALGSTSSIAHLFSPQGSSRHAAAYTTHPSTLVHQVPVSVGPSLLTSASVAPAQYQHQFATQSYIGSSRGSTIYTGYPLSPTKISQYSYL

[13] = target: Homeodomain-interacting protein kinase 1 (Homo sapiens) (UniProt Q86Z02); details: at 1 µM
[14] = target: T2, Homeodomain-interacting protein kinase 4 (Homo sapiens) (UniProt Q8NE63); details: at 0.1 µM
T2 sequence (whole entry): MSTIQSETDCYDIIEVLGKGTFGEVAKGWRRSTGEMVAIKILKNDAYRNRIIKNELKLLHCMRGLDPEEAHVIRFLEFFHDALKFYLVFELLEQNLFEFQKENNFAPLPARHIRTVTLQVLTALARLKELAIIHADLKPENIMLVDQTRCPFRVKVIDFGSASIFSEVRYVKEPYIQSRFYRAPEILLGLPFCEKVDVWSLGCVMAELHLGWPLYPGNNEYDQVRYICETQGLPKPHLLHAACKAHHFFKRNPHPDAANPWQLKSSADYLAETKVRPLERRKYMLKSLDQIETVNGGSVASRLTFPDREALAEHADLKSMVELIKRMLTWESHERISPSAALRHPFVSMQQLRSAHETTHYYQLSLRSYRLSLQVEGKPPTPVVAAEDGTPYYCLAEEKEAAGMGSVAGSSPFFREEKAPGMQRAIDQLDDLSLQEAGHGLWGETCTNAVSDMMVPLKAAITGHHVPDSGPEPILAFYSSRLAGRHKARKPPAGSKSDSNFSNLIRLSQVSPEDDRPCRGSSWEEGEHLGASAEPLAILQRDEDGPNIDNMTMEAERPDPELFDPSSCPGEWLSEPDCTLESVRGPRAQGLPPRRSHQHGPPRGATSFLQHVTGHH

[15] = target: T2, Homeodomain-interacting protein kinase 4 (Homo sapiens); details: at 1 µM
[16] = target: Mitogen-activated protein kinase 9 (Homo sapiens) (UniProt P45984); details: at 0.1 µM
Chain of Mitogen-activated protein kinase 9 (Homo sapiens) (P45984 whole entry, looked up): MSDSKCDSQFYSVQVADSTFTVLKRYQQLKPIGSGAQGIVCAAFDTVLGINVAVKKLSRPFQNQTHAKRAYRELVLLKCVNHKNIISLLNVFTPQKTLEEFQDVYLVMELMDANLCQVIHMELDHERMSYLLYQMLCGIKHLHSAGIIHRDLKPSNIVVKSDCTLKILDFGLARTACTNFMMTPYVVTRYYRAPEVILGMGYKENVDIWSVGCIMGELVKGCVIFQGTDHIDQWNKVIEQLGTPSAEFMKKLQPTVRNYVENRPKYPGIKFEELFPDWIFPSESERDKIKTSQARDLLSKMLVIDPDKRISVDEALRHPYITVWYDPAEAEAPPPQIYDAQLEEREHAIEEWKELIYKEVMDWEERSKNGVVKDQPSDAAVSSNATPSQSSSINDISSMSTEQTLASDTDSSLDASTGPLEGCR

[17] = target: Mitogen-activated protein kinase 9 (Homo sapiens) (UniProt P45984); details: at 1 µM
[18] = target: Mitogen-activated protein kinase 1 (Homo sapiens) (UniProt P28482); details: at 0.1 µM
Chain of Mitogen-activated protein kinase 1 (Homo sapiens) (P28482 whole entry): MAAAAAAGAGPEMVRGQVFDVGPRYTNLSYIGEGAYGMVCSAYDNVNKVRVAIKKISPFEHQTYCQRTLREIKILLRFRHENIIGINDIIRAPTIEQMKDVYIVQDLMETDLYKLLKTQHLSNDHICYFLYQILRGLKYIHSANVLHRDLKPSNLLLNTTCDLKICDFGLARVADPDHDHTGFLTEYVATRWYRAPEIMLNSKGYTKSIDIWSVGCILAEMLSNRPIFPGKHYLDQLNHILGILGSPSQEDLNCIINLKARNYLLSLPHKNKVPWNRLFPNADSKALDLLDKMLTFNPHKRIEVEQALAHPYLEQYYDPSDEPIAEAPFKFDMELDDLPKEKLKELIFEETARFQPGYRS

[19] = target: Mitogen-activated protein kinase 1 (Homo sapiens) (UniProt P28482); details: at 1 µM
[20] = target: Mitogen-activated protein kinase 3 (Homo sapiens) (UniProt P27361); details: at 0.1 µM;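 also: each value is a mean inhibition figure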
Chain of Mitogen-activated protein kinase 3 (Homo sapiens) (P27361 whole entry): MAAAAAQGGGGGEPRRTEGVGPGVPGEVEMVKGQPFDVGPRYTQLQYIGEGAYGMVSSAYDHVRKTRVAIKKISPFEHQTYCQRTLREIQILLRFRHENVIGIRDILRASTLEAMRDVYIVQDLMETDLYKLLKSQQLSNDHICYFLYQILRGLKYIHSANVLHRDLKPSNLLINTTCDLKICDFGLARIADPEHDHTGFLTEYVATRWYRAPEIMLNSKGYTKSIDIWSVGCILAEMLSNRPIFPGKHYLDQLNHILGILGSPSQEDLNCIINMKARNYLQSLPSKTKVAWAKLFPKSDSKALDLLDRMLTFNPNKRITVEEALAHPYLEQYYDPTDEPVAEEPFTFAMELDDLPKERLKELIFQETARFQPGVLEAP

Chain of Dual specificity protein kinase CLK3 (Homo sapiens) (P49761 whole entry, looked up): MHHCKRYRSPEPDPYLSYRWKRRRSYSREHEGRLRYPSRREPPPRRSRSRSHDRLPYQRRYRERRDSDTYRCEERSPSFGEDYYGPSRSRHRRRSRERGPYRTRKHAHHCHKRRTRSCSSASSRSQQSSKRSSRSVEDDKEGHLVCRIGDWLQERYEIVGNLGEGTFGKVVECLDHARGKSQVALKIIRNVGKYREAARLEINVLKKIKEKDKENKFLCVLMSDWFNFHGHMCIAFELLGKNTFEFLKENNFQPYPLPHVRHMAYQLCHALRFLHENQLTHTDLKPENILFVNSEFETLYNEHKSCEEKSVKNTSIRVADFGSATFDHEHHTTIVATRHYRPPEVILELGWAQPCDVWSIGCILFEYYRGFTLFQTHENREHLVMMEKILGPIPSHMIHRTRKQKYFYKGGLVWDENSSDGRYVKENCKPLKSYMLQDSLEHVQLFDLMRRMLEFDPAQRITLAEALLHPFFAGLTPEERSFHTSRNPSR

| Structure (SMILES) | inhibition [1] | inhibition [2] | inhibition [3] | inhibition [4] | inhibition [5] | inhibition [6] | inhibition [7] | inhibition [8] | inhibition [9] | inhibition [10] | inhibition [11] | inhibition [12] | inhibition [13] | inhibition [14] | inhibition [15] | inhibition [16] | inhibition [17] | inhibition [18] | inhibition [19] | inhibition [20] |
| --- | --- | --- | --- | --- | --- | --- | --- | --- | --- | --- | --- | --- | --- | --- | --- | --- | --- | --- | --- | --- |
| COc1cc2ncn(-c3cc(OCc4ccccc4C(F)(F)F)c(C(C)=O)s3)c2cc1OC | 1.08% | 1.88% | 2.83% | -0.72% | 0.32% | 1.35% | 1.43% | 1.6% | 3.73% | 1.43% | 2.85% | -0.68% | 4.77% | 3.23% | 7.24% | 0.67% | 0.69% | 5.64% | 5.81% | 3.61% |
| O=C1Nc2ccc(I)cc2C1=Cc1cc(Br)c(O)c(Br)c1 | -0.23% | 1.95% | 4.99% | -0.26% | 3.56% | 4.72% | 8.06% | 0.99% | 5.19% | 0.29% | 5.98% | -1.21% | 6.66% | -0.29% | 6.76% | 5.13% | 7.68% | 2.02% | 4.96% | 3.73% |
| Fc1ccc(-c2ncn(C3CCNCC3)c2-c2ccnc(Oc3ccc(Oc4ccccc4)cc3)n2)cc1 | 1.21% | 2.96% | 3.95% | -0.87% | 0.42% | 4.61% | 7.67% | 2.97% | 2.77% | 2.21% | 3.65% | -1.61% | 2.08% | -0.8% | 0.79% |  |  | 5.58% | 9.79% | 3.67% |
| O=C(Nc1n[nH]c2cc(-c3cc(F)ccc3F)ccc12)C1CC1 | 1.26% | 2.37% | 4.39% | -0.4% | -0.93% | 2.2% | 3.59% | 7.07% | 30.4% |  |  | -1.3% | 1.85% | -0.9% | 3.56% | 4.38% | 6.23% | 2.24% | 4.09% | 4.01% |
| N#Cc1ccc(Oc2nccc(-c3c(-c4ccc(F)cc4)ncn3C3CCNCC3)n2)cc1 | -0.16% | 2.5% | 3.49% | -2.39% | -1.58% | 2.92% | 2.24% | 1.66% | 2.69% | 0.3% | 1.96% | -4.47% | -6.22% | -0.7% | -0.61% |  |  | 4.87% | 6.51% | 6.9% |
| COc1ccc(-c2ccc3c(NC(=O)C4CC4)n[nH]c3n2)cc1 | 2.15% | 0.91% | 1.49% | -0.93% | 0.04% | 1.19% | 2.63% | 3.01% | 8.2% |  |  | 1.57% | 2.49% | 0.72% | 0.93% | 3.56% | 1.85% | 2.19% | 3.67% | 4.98% |
| NC(=O)c1ccc(Oc2nccc(-c3c(-c4ccc(F)cc4)ncn3C3CCNCC3)n2)cc1 | 1.67% | 3.41% | 5.23% | 0.33% | -0.41% | 4.43% | 9.4% | 2.18% | 3.39% | 2.57% | 3.17% | 0.03% | 2.53% | 0.33% | 0.25% |  |  | 5.21% | 6.64% | 3.78% |
| CCS(=O)(=O)c1ccc(OC)c(Nc2ncc(-c3cccc(-c4ccccc4F)c3)o2)c1 | 13.9% | 3.84% | 26% | 3.9% | 18.5% | 1.46% | 10.3% | 2.37% | 9.24% | 1.65% | 7.6% | 1.49% | 6.56% | 3.89% | 17.3% | 0.09% | 6.86% | -1.77% | -3.35% | -2.17% |
| COc1ccc2cc(-c3c(-c4ccncc4)nc(-c4ccc(S(C)(=O)=O)cc4C)n3C)ccc2c1 | 2.06% | 2.19% | 7.68% | 0.76% | 2.36% | 3.55% | 4.35% | 2.9% | 6.04% | 2.27% | 6.76% | 0.5% | -0.46% | -0.03% | 1.88% | 4.44% | 10.1% | 5.2% | 5.44% | 3.83% |
| CS(=O)(=O)CCNCc1ccc(-c2ccc3ncnc(Nc4ccc(OCc5ccccc5)c(Br)c4)c3c2)o1 | -3.65% | -3.54% | -2.54% | -5.79% | -4.49% | 2.81% | 1.15% | -0.62% | -0.89% | -1.65% | -1.69% | -5.84% | -4.53% | 0.44% | 2.6% | 2.5% | 0.7% | 5.3% | 4.08% | 5.25% |
| COc1cc(Nc2ncc(-c3ccccc3)o2)cc(OC)c1OC | 0.88% | 1.8% | 6.39% | 1.65% | 3.72% | -2.15% | -1.69% | 5.71% | 34.4% | 5.44% | 35.8% |  | 11.2% | 0.61% | 3.87% | -3.91% | -3.35% | -2.3% | -1.83% | 0.83% |
| COc1cccc(/C=N/Nc2ncnc3c2cnn3-c2cccc(OC)c2)c1 | 1.67% | 3.1% | 7.79% | -0.79% | 2.23% | 2.19% | 6.04% | 14.8% | 58.1% | 10.3% | 51.1% | -1.82% | 2.63% | 0.49% | 4.13% | 3.29% | 5.5% | 5.68% |  | 3.77% |
| O=C1NC(=O)C(c2cccc(Cl)c2)=C1Nc1ccc(Cl)c(C(=O)O)c1 | 2.4% | 1.22% | 5.02% | -0.3% | 1.57% | 1.93% | 2.84% | 32.8% | 77.5% |  |  | 2.03% | 1.77% | 1.36% | 0.39% | 1.14% | 3.47% | 11% | 5.36% | 5.36% |
| COc1cccc(-n2cnc3c(N/N=C/c4ccncc4)ncnc32)c1 | -2.92% | -3.39% | 2.17% | -3.26% | -0.65% | 0.79% | 2.96% | 3.64% | 34.7% | 3.02% | 32.4% | -2.33% | -0.32% | -0.66% | 3.74% | -1.67% | -0.57% | -1.43% | -0.07% | 0.83% |
